# Laboratory results taken from the supplement of paper PMC10127200.
# Counter-ions that a name gives are not always drawn.
# System: 786-O
# Experiment: Euclidean distance of Cell Painting phenotypic profile (signed KS, 77 features) to DMSO centroid (dimensionless distance); 5 or 10 uM (library dependent); higher = stronger phenotypic change vs DMSO (phenoactivity)
# Conditions: 48 h
# In short: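 Stained cells were imaged confocally at 20X with 9 fields per well, after 48 h of exposure to library compounds at 10 or 5 uM (set by library; 0.1% DMSO final). The cells were five cancer lines and a healthy fibroblast line. From the images, Harmony extracted 77 features, each expressed as a signed Kolmogorov-Smirnov statistic relative to same-plate vehicle wells. Phenoactivity is measured as Euclidean distance to the median vehicle profile, using plate-position-corrected, correlation-weighted profiles averaged across replicates at the top dose.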
row,SMILES,Euclidean distance
1,CN(C)Cc1ccc(-c2nc3cccc4c3n2CCNC4=O)cc1,1.75
2,C[C@@]1(c2cc(-c3cncnc3)c(F)cc2F)CCSC(N)=N1,2.11
3,COCCOc1ccc2c(c1)ncn2-c1ccc2cccc(N3CCC(N)CC3)c2n1,2.57
4,CCc1c(C(=O)NCCc2ccc(N3CCCCC3)cc2)[nH]c2ccc(Cl)cc12,1.69
5,NS(=O)(=O)c1cc2c(cc1Cl)NCNS2(=O)=O [Hydrochlorothiazide],1.82
6,COc1ccc(-c2cc(=S)ss2)cc1 [Anethole trithione],1.49
7,CNC(=O)CN(CCN(CCN(CC(=O)[O-])CC(=O)NC)CC(=O)[O-])CC(=O)[O-].[Gd+3] [Gadodiamide],0.953
8,Cc1ccc2c(=O)c3cccc(CC(=O)O)c3oc2c1C [DMXAA (Vadimezan)],2.33
9,CCN(CC)CCOC(=O)C(c1ccccc1)c1ccccc1 [Adiphenine HCl],1.67
10,C=CCc1cc(OC)c(O)c(C(=O)NCCO)c1 [Alibendol],2.26
11,"c1ccc(C2CN3CCSC3=N2)cc1 (single isomer, unassigned; (-)) [(-)-Tetramisole]",1.24
12,C=CCn1c(=O)c2cnc(Nc3ccc(N4CCN(C)CC4)cc3)nc2n1-c1cccc(C(C)(C)O)n1,3.28
13,COc1cc(NS(=O)(=O)c2ccc(N)cc2)nc(OC)n1 [Sulphadimethoxine],1.31
14,CC(C)C(=O)c1c(C(C)C)nn2ccccc12 [Ibudilast],0.973
15,C[C@@H]1CN(CC(=O)Nc2ccc3c(c2)Cc2cccc(-c4cc(=O)cc(N5CCOCC5)o4)c2S3)C[C@H](C)O1,1.16
